# Test results published in PubChem BioAssay.
# “And” between values parts separate entries of the source, which are not always exact repeats. Identical values can stand only once. The source made the active and inactive calls. Unless noted, how the calls were made is not given here.
# Key:
# [1] = liver-stage malaria parasite load reduction – cell-based, known kinase inhibitor set, luminescence, hepatoma host viability (AID 624392); details: Plasmodium liver stage in hepatoma cells, luciferase luminescence, concentration not given here; liver cell % of control: measured here: host liver cell viability; parasite % of control: stronger effect = lower value;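 further: infected cells incubated roughly two days before readout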
# [2] = altered dexamethasone sensitivity, NF-kB reporter, cell-based, luciferase, IL-1B stimulus (AID 624486); details: IL-1B + dexamethasone, luminescence; percent of negative control (+Dex): actives lie on both sides, concentration not given here; z-score: measured here: IL-1B alone, no Dex;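 on percent of negative control (+Dex): 100% = mean signal of vehicle control wells on the plate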
# [3] = C. elegans survival during P. aeruginosa infection – whole organism (AID 651566);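 further: tested at 14 µM; sign flipped so higher z means a lower ratio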; details: C. elegans killed by P. aeruginosa, survival ratio
# [4] = pro-inflammatory signaling induction in mouse macrophages – cell-based, murine, luminescence (AID 652131); details: murine macrophage pro-inflammatory reporter, stronger effect = higher value
# [5] = biological target: Cellular tumor antigen p53 (Homo sapiens) (UniProt P04637); experiment: GFP-p53 level modulators in HPV16+ cells – imaging, known kinase inhibitor set, EGFP/DsRed ratio (AID 1053116); details: GFP-p53 stability, stronger effect = higher value; EGFP object count: measured here: GFP-p53 positive objects count;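 further: cells exposed to compounds for 24 h at 37 °C before reading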
# Sequence of Cellular tumor antigen p53 (Homo sapiens) (P04637 whole entry, looked up): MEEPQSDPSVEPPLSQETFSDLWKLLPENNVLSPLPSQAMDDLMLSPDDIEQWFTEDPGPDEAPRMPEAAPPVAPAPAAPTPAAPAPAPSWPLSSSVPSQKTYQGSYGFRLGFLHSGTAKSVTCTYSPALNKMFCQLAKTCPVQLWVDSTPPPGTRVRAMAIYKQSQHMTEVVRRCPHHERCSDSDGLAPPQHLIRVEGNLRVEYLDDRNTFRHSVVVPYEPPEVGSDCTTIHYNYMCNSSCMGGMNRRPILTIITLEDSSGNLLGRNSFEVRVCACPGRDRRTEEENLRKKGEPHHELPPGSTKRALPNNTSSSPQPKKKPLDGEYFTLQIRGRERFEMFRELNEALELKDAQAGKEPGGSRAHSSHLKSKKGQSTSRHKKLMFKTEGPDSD
# [6] = inducers of IRF3 signaling, differentiated THP-1 – cell-based, PMA-stimulated THP-1, luminescence (AID 1053176); details: PMA-differentiated THP-1, IRF3 reporter luminescence; stronger effect = higher value
# [7] = MELAS cybrid and Rieske KO viability enhancers – cell-based, MELAS cybrids, Rieske KO mouse fibroblasts, CellTiter-Glo, primary screen (AID 1508586;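 active means mean z-score across replicates of 1.96 or higher in either the MELAS or the Rieske mutant cell line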;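 further: z relative to plate mean and SD of compound and empty wells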); details: low glucose
# [8] = MELAS cybrid survival, CellTiter-Glo 48 h, stronger effect = higher value
# [9] = Rieske KO mouse fibroblast survival, CellTiter-Glo 72 h
Structure (SMILES),liver cell % of control [1],parasite % of control [1],percent of negative control (+Dex) [2],z-score [2],z-score [3],z-score [4],EGFP object count [5],EGFP/DsRed ratio [5],fraction signal [6],"z-score [7, 8]","z-score [7, 9]"
COc1ccc2cc(-c3c(-c4ccncc4)nc(-c4ccc(S(C)(=O)=O)cc4C)n3C)ccc2c1,118%,101% (inactive),99% (inactive),0.22,1.57 (inactive),-0.298 (inactive),1.5,0.0486 (inactive),0.0025 (inactive),-0.409 (inactive),-0.281
O=C(O[C@H]1CN[C@H](C#Cc2cc3ncnc(Nc4ccc(OCc5cccc(F)c5)c(Cl)c4)c3s2)C1)N1CCOCC1,89.4%,117% (inactive),74.5% (inactive),-1.65,0.44 (inactive),-0.505 (inactive),4.5,0.0369 (inactive),-0.0095 (inactive),-0.421 (inactive),-0.498
CC(C)c1ccc(Nc2nccc(-c3cnn4ncccc34)n2)cc1,146%,13.9% (active),12.5% (active),-8.57,0.07 (inactive),-1.83 (inactive),3.5,0.181 (inactive),-0.005 (inactive),0.723 (inactive),-0.0455
NS(=O)(=O)c1ccc(N=Cc2c(O)[nH]c3ccc4ncsc4c23)cc1,60.5% and 61.1%,165% (inactive) and 378% (inactive),112% (inactive) and 98.5% (inactive),0.655 and 0.01,0.515 (inactive) and 0.145 (inactive),-1.62 (inactive) and -1.7 (inactive),2.5 and 4,0.0629 (inactive) and 0.096 (inactive),-0.009 (inactive) and 0.0005 (inactive),-0.336 (inactive) and 1.1 (inactive),0.0286 and -0.139
COc1ccc(-c2nn3ncccc3c2-c2ccnc(Nc3cccc(C(F)(F)F)c3)n2)cc1,92.5%,122% (inactive),90.5% (inactive),0.64,0.3 (inactive),0.045 (inactive),4.5,0.0918 (inactive),0.002 (inactive),1.24 (inactive),-0.239
COc1cc2ncn(-c3cc(O[C@H](C)c4ccccc4Cl)c(C(N)=O)s3)c2cc1OC,137%,13.5% (active),53.5% (inactive),-3.26,-0.155 (inactive),-1.16 (inactive),5.5,0.108 (inactive),-0.004 (inactive),-1.03,5.68
COc1ccc(Nc2ncc(-c3ccccc3)o2)cc1OC,152%,101% (inactive),154% (inactive),4.41,-0.885 (inactive),4.21 (inactive),3,0.0153 (inactive),-0.0085 (inactive),1.52 (inactive),0.00272
CCCN1CCC=C(c2ccc(Nc3nc(Nc4ccccc4C(N)=O)c4cc[nH]c4n3)c(C)c2)C1,86.8%,580% (inactive),88% (inactive),-0.67,0.47 (inactive),-1.61 (inactive),4,0.193 (inactive),0 (inactive),-0.329 (inactive),0.0526
CC(C)COC(=O)c1ccc2[nH]c(O)c(C=Nc3ccc(S(N)(=O)=O)cc3)c2c1,61%,105% (inactive),108% (inactive),0.975,0.47 (inactive),-1.9 (inactive),3.5,0.0968 (inactive),-0.013 (inactive),-0.896 (inactive),0.112
CCn1c(-c2nonc2N)nc2c(C#CC(C)(C)O)ncc(OCC3CCNCC3)c21,88.1%,91.5% (inactive),86% (inactive),-0.76,-1.35 (inactive),3.98 (inactive),13,0.169 (inactive),0.002 (inactive),0.123 (inactive),-0.292
CN1CCC(n2cnc(-c3ccc(F)cc3)c2-c2ccnc(NCCO)n2)CC1,86.8%,138% (inactive),102% (inactive),1.04,0.4 (inactive),0.387 (inactive),3.5,0.139 (inactive),-0.0015 (inactive),-0.289 (inactive),-0.297
Cc1cccc(C2NNCC2c2ccc3ncccc3n2)n1 (centres undefined),89.8%,104% (inactive),58.5% (inactive),-3.81,0.465 (inactive),0.276 (inactive),4,0.132 (inactive),0.0035 (inactive),0.0567 (inactive),-0.176
Nc1ncc(-c2cccc(S(N)(=O)=O)c2)c2scc(-c3ccc(F)c(Cl)c3)c12,86.2%,63% (inactive),101% (inactive),-0.045,0.425 (inactive),0.178 (inactive),7,0.225 (inactive),-0.008 (inactive),-0.767 (inactive),-0.224
COc1ccc2ncnc(Nc3ccc(OCc4ccccc4)cc3)c2c1,120%,92.8% (inactive),88% (inactive),-0.885,0.35 (inactive),1.39 (inactive),4,0.134 (inactive),-0.023 (inactive),-0.876 (inactive),-0.262
